According to the supplement of paper PMC6555819:

How the values were obtained:
Assay in all cases: PBM binding z-score (relative to random genomic background probes); higher = stronger binding; sequences stand for … in GC…GCGATTGACAGCGTAGAATGAAGG
[1] = tested on: FXR:RXRa (NR concentration 270 nM, RXRa partner concentration 90 nM)
Procedure, shortened: (§1)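 Each nuclear receptor dimer, without ligand, was incubated for 1 h on custom Agilent 4×180K protein-binding microarrays. Binding was detected with antibodies against each partner (one per run), and scanned fluorescence was regression-normalized. The binding z-scores are referenced to random human genomic background probes.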

[2] = tested on: LXRa:RXRa (NR concentration 270 nM, RXRa partner concentration 90 nM)
Procedure, shortened: as §1

[3] = tested on: LXRa homodimer (NR concentration 270 nM)
Procedure, shortened: as §1

[4] = tested on: LXRb:RXRa (NR concentration 270 nM, RXRa partner concentration 90 nM)
Procedure, shortened: as §1

[5] = tested on: LXRb homodimer (NR concentration 270 nM)
Procedure, shortened: as §1

[6] = tested on: PPARa:RXRa (NR concentration 270 nM, RXRa partner concentration 90 nM)
Procedure, shortened: as §1

[7] = tested on: PPARg:RXRa (NR concentration 180 nM, RXRa partner concentration 90 nM)
Procedure, shortened: as §1

[8] = tested on: PPARg:RXRa 270nM:90nM, anti-RXR (NR concentration 270 nM, RXRa partner concentration 90 nM)
Procedure, shortened: as §1

[9] = tested on: PPARg:RXRa 30nM:10nM, anti-RXR (NR concentration 30 nM, RXRa partner concentration 10 nM)
Procedure, shortened: as §1

[10] = tested on: PPARg:RXRa 90nM:30nM, anti-RXR (NR concentration 90 nM, RXRa partner concentration 30 nM)
Procedure, shortened: as §1

[11] = tested on: PPARg:RXRa DBDmut IVT, anti-RXR (DBD mutation: RXRa K156A/R161A, NR concentration 270 nM, RXRa partner concentration 90 nM)
Procedure, shortened: as §1

[12] = tested on: PPARg:RXRa IVT, anti-PPARg (NR concentration 270 nM, RXRa partner concentration 90 nM)
Procedure, shortened: as §1

[13] = tested on: PPARg DBDmut:RXRa IVT, anti-PPARg (DBD mutation: PPARg1 K132A/R137A, NR concentration 270 nM, RXRa partner concentration 90 nM)
Procedure, shortened: as §1

[14] = tested on: PPARg DBDmut IVT, anti-PPARg (DBD mutation: PPARg1 K132A/R137A, NR concentration 270 nM)
Procedure, shortened: as §1

[15] = tested on: PPARg homodimer (NR concentration 180 nM)
Procedure, shortened: as §1

[16] = tested on: PXR:RXRa (NR concentration 270 nM, RXRa partner concentration 90 nM)
Procedure, shortened: as §1

[17] = tested on: PXR homodimer (NR concentration 270 nM)
Procedure, shortened: as §1

[18] = tested on: RARa:RXR (NR concentration 270 nM, RXRa partner concentration 90 nM)
Procedure, shortened: as §1

[19] = tested on: RARa homodimer (NR concentration 270 nM)
Procedure, shortened: as §1

[20] = tested on: RARb:RXRa (NR concentration 270 nM, RXRa partner concentration 90 nM)
Procedure, shortened: as §1

| Sequence | PBM binding z-score [1] | PBM binding z-score [2] | PBM binding z-score [3] | PBM binding z-score [4] | PBM binding z-score [5] | PBM binding z-score [6] | PBM binding z-score [7] | PBM binding z-score [8] | PBM binding z-score [9] | PBM binding z-score [10] | PBM binding z-score [11] | PBM binding z-score [12] | PBM binding z-score [13] | PBM binding z-score [14] | PBM binding z-score [15] | PBM binding z-score [16] | PBM binding z-score [17] | PBM binding z-score [18] | PBM binding z-score [19] | PBM binding z-score [20] |
| --- | --- | --- | --- | --- | --- | --- | --- | --- | --- | --- | --- | --- | --- | --- | --- | --- | --- | --- | --- | --- |
| ATCTCTAGGTAAGACTCAGTTCAGTAAAGAACGC | 0.34 | 0.725 | 0.918 | 0.419 | 0.923 | 0.152 | 0.102 | 0.669 | 0.474 | 0.414 | 1.94 | 1.31 | 0.584 | 0.972 | 0.82 | 1.24 | 1.74 | 0.263 | 1.3 | 0.396 |
| TCTTGTAGGTCAGCAGGTTAAGAAAGCTGGCCAA | 3.31 | 2.55 | 0.186 | 2.16 | 0.418 | 4.35 | 6.77 | 5.91 | 4.19 | 5.71 | 6.85 | 7.39 | 2.94 | 2.48 | 2.31 | 1.95 | -0.0454 | 2.84 | 0.787 | 3.91 |
| GCTATTAGTTGAAAGGGCAACGGAATGATTCTCG | 0.364 | 0.524 | 0.225 | 0.73 | -0.171 | 2.5 | 2.45 | 4.33 | 2.24 | 4.02 | 0.701 | 0.992 | 1.04 | 0.361 | 0.8 | 0.606 | 0.255 | 1.19 | 0.995 | 1.93 |
| CCAGACAGGTGAGAAAGTAACTCAGCCTCGATTA | -0.0524 | 0.0409 | 0.0347 | 0.0309 | -0.167 | 0.206 | 0.1 | -0.203 | -0.427 | -0.273 | 0.811 | 0.252 | -0.222 | -0.131 | 0.452 | -0.35 | 0.307 | 0.117 | 0.86 | 0.141 |
| ACAGACAGGTGAGTGATGGTAACTCAGCTGGACG | 0.332 | 0.668 | -0.354 | -0.409 | -0.477 | -0.213 | 0.554 | -0.115 | -0.0308 | -0.212 | 0.622 | 0.347 | -0.278 | -0.268 | 0.364 | -0.415 | -0.0348 | -0.241 | 0.249 | 0.377 |
| TCAGACAGGTCAAGGTAACTCAGGTACGCAGTCG | 4.86 | 4.63 | 0.984 | 3.22 | 0.435 | 4.62 | 3.57 | 4.27 | 3.93 | 4.13 | 2.85 | 2.73 | 0.0851 | 0.283 | 1.88 | 2.46 | 0.321 | 3.37 | 0.676 | 4.31 |
| GCTCGGAGGAGAAGGTCAGAGCTTTGTCCGTAGA | 0.655 | 0.736 | -0.584 | 0.516 | -1.44 | 1.79 | -0.0558 | 0.967 | -0.721 | 0.353 | -0.348 | 0.169 | -0.938 | -2.35 | 0.184 | 1.06 | -1.02 | 1.58 | -1 | 2.3 |
